Compound activity deposited in PubChem BioAssay by The Scripps Research Institute Molecular Screening Center.
TbREL1 primary: TbREL1 inhibition, primary screen; P86926; TbREL1 RNA ligation, FRET fluorescence; inhibition, % at 9.66 µM; 0.49% of 89,000 active;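 active means inhibition above the mean inhibition across all screened compounds plus 3 SD, cut at about 11% in these data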;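 further: 0% = plate median of test wells and 100% = NSC42067 control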
Target sequence (P86926 whole entry, looked up): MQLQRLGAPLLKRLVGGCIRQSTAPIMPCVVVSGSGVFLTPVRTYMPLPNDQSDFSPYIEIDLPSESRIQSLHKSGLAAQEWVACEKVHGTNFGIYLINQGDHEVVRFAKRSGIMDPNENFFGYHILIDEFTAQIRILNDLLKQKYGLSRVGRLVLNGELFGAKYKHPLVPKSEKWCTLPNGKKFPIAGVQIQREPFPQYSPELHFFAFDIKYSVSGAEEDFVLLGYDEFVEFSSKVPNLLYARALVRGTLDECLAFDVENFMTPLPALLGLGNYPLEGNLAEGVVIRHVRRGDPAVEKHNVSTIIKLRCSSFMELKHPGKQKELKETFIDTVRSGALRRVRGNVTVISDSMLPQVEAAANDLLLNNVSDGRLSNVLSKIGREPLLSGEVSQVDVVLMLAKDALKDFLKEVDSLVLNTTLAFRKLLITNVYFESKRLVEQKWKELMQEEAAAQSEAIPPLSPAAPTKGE
TbREL1 confirm: TbREL1 inhibition, confirmation. inhibition, % at 9.66 µM. 37% of 390 active. shares compounds with TbREL1 primary. TbREL1 RNA ligation, FRET fluorescence;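 active means mean inhibition across replicates above a set limit taken from the earlier primary screen, cut at about 11% in these data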;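 further: 0% = REL1 with substrate and DMSO and 100% = REL1 plus control inhibitor NSC42067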
* hit, by the source's call. The sample as a whole holds a higher share of hits than the screen did.

SMILES	TbREL1 primary	others
COc1ccc(S(=O)(=O)N(C)C[C@H]2Oc3c(NC(=O)Nc4c(C)noc4C)cccc3C(=O)N([C@@H](C)CO)C[C@H]2C)cc1	-1
CCCCC#CC(CC)NCc1ccc(OC)cc1OC (stereo unspecified)	-1
OC(COC(c1ccc(Cl)cc1)c1ccc(Cl)cc1)CN1CCCC1 (stereo unspecified)	5
C#CCNC(=O)C[C@H]1C[C@@]2(C(=O)OC)C(=C[C@H](C(C)C)O[C@@H]2C2CC2)N(Cc2ccc3c(c2)OCO3)C1=O	4
C=CCN=C1NC(c2ccc(F)cc2)C(C(=O)OC)=C(C)N1Cc1ccccc1C(F)(F)F (stereo unspecified)	14*	TbREL1 confirm=14*
Nn1c(SCC(=O)Nc2cccc3ccccc23)nnc1-c1n[nH]c2c1CCC2	0
CCOc1ccc(CCNC(=O)C2CCCCC2)cc1OCC	2
COc1ccc(C(=O)N[C@H]2CC[C@@]34CCCN3C(=O)CCC[C@H]4[C@H]2C)cc1	5
Cc1ccc(CNC(=O)O[C@H]2CC[C@@]34CCCN3C(=O)CCC[C@H]4[C@H]2C)o1	-1
O=C(NCCC1=CCCCC1)C1CCN(S(=O)(=O)c2ccccc2[N+](=O)[O-])CC1	-4
CCOc1ccc(-n2c(SCC(=O)Nc3ccc(S(=O)(=O)Nc4nccs4)cc3)nnc2-c2ccco2)cc1	2
Nc1ccc2nc(-c3ccc(N)c(Cl)c3)[nH]c2c1	13*	TbREL1 confirm=6
CCCCCCCCN1C(=O)[C@@H](CC(=O)N2CCC(c3ccccc3)CC2)C[C@@]2(C(=O)OC)C1=C[C@H](C(C)C)O[C@@H]2C1CC1	9
COC(=O)C1=C(C)N(C)C(=NCc2ccccc2C(F)(F)F)NC1c1ccc(C(F)(F)F)cc1 (stereo unspecified)	12*	TbREL1 confirm=10
CCN(CC)c1ccc(C=Nn2c(-c3ccc(F)cc3)n[nH]c2=S)c(O)c1	-6
COC(=O)C1=C(C)N(C)C(=NCc2ccc(C(F)(F)F)cc2)NC1c1ccccc1C(F)(F)F (stereo unspecified)	10
O=C(Nc1cc(C(F)(F)F)ccc1N1CCCC1)C1CCCO1 (stereo unspecified)	0
COc1ccc(-c2noc(CN(C)Cc3ccccc3)n2)cc1	-2
CN(C)C(=O)C[C@H]1CC[C@H]2[C@H](COc3ccc(NC(=O)C4CC4)cc3C(=O)N2C)O1	-1
O=C(O)c1cc(C(=O)O)c(-c2ccccc2)c(C(=O)O)c1	0
Oc1ccc(CNc2ccccc2Br)c2cccnc12	14*	TbREL1 confirm=-1
CN(Cc1ccccc1)C(=O)OCc1cn(Cc2cccc(F)c2F)nn1	-3
Nc1cccc(Nc2ccccc2)c1	-2
CCOC(=O)C1CCN(C(=O)CN(c2cc(Cl)ccc2OC)S(=O)(=O)c2ccccc2)CC1	1
Brc1ccc(COc2cccc3cccnc23)cc1	4
SMILES	TbREL1 primary	others
Cc1c(P(=S)(c2ccccc2)c2ccccc2)[n+]2ccccc2n1C/C=C/c1ccccc1	14*	TbREL1 confirm=22*
O=[N+]([O-])c1ccc2nc(CNc3nc(N4CCOCC4)nc4c3ncn4-c3ccsc3)[nH]c2c1	6
CN(C(=O)CC(NC(=O)c1ccccc1Cl)c1ccccc1)c1ccccc1 (stereo unspecified)	-2
COc1ccc(C(=O)CSc2nnc(-c3ccccn3)n2-c2ccccc2)cc1	0
O=C(CCc1nc(-c2ccccc2F)no1)NCCc1c[nH]c2ccccc12	2
CC(=O)c1cc(-c2cccc(Cl)c2O)c(=O)n2c1CCC2	2
CCC[C@H]1[C@@H](OC(=O)NCc2ccc(Cl)cc2)CC[C@@]23CCCN2C(=O)CCC[C@@H]13	-3
O=C(NCc1ccccc1Cl)C1CCC(CNS(=O)(=O)c2cccc3cccnc23)CC1 (stereo unspecified)	4
Cc1cc(=O)[nH]c(SCC(=O)Nc2cccc(C)c2C)n1	0
CCC(C)[C@H](NC(=O)C1COC(O)([C@H](Cc2ccccc2)NC(=O)[C@@H](NC(=O)OCc2ccccc2)C(C)C)CN1C)C(=O)N[C@H](C(=O)OC)C(C)C (stereo partly specified)	1
COC(=O)C1=C(C)N(Cc2cccc(C(F)(F)F)c2)C(=NCc2ccc(C(F)(F)F)cc2)NC1c1ccc(C(F)(F)F)cc1 (stereo unspecified)	8
Fc1ccc(NC(=S)Nc2ccc3nccnc3c2)cc1	13*	TbREL1 confirm=4
CCC(C)Nc1nc(C)nc2c1nnn2Cc1ccccc1 (stereo unspecified)	0
COc1ccc(C(F)(F)F)cc1NC(=O)C(OC(=O)CNC(=O)c1ccccc1)c1ccccc1 (stereo unspecified)	-2
O=S(=O)(c1cccs1)N1CCN(c2ccccc2)CC1	16*	TbREL1 confirm=3
Cc1ccccc1CS(=O)(=O)Cc1ccc(C(=O)Nc2ccc(F)cc2F)o1	6
COc1ccc(OC)c(-c2nnc(SCC(=O)N3CCOCC3)o2)c1	0
COc1cccc(C(=O)N2CCn3c2nc2ccccc23)c1	12*	TbREL1 confirm=7
Cc1ccc(C(=O)NCCn2c(N)c(C#N)c3nc4ccccc4nc32)cc1	-2
Nn1c(SCC(=O)Nc2cccc(C(F)(F)F)c2)nncc1=O	5
COC(=O)c1ccccc1-c1c2ccc(=N)cc-2oc2cc(N)ccc12	-167
Cc1occc1C(=O)N/N=C/c1ccc[nH]1	0
CCOC(=O)C(CC)n1cnc2c(nnn2-c2ccc(C)cc2)c1=O (stereo unspecified)	19*	TbREL1 confirm=2
COc1cc2c(cc1OC)-c1cc(NCc3ccccn3)nc(=O)n1CC2	21*	TbREL1 confirm=23*
CN(C)CCCN(C(=O)c1ccc(S(=O)(=O)N2CCCCC2)cc1)c1nc2cc3c(cc2s1)OCO3	11
SMILES	TbREL1 primary	others
C=CCNCCOCCOc1ccc(C)cc1Br	5
O=C(c1ccc(Cl)c(Cl)c1)N1CCN(c2ccnc3cc(Cl)ccc23)CC1	-6
O=C(Nc1ccc(F)cc1)N1CCCN(c2ccc(C(F)(F)F)cn2)CC1	25*	TbREL1 confirm=0
C#CCOCCOCCOCCNc1nc(N2CCOCC2)nc(N2CCN(C(=O)CCCCCCCCCCNC(=O)[C@@H](CCC(=O)O)n3cc(CCCCCN)nn3)CC2)n1	2
O=C1/C(=C\c2ccco2)SC(=S)N1C1CCS(=O)(=O)C1 (stereo unspecified)	19*	TbREL1 confirm=1
O=C(CCN1C(=O)S/C(=C/c2ccccc2)C1=O)Nc1ccc(O)c(C(=O)O)c1	14*	TbREL1 confirm=15*
COC(=O)c1cccc(Cn2ccc3ccc(-c4ccc5ccn(C(=O)c6ccccc6OC)c5c4)cc32)c1	-4
O=C(N/N=C/c1ccccn1)c1cccs1	12*	TbREL1 confirm=6
O=C(c1cc(-c2ccc(F)cc2)no1)N1CCN(Cc2ccc3c(c2)OCO3)CC1	-3
Cc1cccc(N2CCN(C(=O)c3cc(S(=O)(=O)N(C)C)ccc3Cl)CC2)c1C	-3
CCOC(=O)c1csc(NC(=O)C2CCCN(S(=O)(=O)c3ccccc3)C2)n1 (stereo unspecified)	0
CCOC(=O)c1cc2c(C)n(-c3ccc(N(C)C)cc3)c(C)c2cc(C(=O)OCC)c1=O	-1
